{
  "source": "paper PMC8384837",
  "about": "“Expanding the binding specificity for RNA recognition by a PUF domain”",
  "test_in_all_cases": "yeast three-hybrid, YBZ-1, SC-Leu-His + 0.5 mM 3-AT, 4 days",
  "details_in_all_cases": "tags: N-Gal4 AD-HA kept; label: inside an RPR1-promoter hybrid RNA with tandem MS2 sites; ssRNA",
  "key": {"[1]": {"biological_target": "PUM1 PUF domain R2-LYL (Homo sapiens, UniProt Q14671 828-1176, N899L;Q903L)", "sequence (Q14671 828-1176 N899L/Q903L)": "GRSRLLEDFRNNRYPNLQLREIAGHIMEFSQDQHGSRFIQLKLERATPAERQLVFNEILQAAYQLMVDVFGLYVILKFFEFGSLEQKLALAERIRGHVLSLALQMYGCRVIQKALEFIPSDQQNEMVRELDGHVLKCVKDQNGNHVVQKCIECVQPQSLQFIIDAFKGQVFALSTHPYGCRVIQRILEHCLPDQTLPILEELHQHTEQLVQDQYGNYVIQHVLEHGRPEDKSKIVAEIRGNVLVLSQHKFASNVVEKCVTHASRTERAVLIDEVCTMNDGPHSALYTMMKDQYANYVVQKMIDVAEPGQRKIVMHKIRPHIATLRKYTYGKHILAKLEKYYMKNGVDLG", "outline": "(§1)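 The interaction score is the log change in how often each variant appears, from input to selection. Frequencies came from PCR-amplified, Illumina-sequenced repeat regions of Pumilio-1 PUF domain libraries grown in strain YBZ-1 (LexA–MS2 coat fusion, HIS3 reporter) alongside matching RNA elements. Input plates were SC-Leu and selection plates were SC-Leu-His + 0.5 mM 3-AT, each for four days, and the log2 calculation used a pseudocount of 1 where a variant was absent.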"}, "[2]": {"biological_target": "PUM1 PUF domain R5-KNA (Homo sapiens, UniProt Q14671 828-1176, C1007K;R1008N;Q1011A)", "sequence (Q14671 828-1176 C1007K/R1008N/Q1011A)": "as the sequence (Q14671 828-1176 N899L/Q903L) above, with L72N, L76Q, C180K, R181N, Q184A counted along it", "outline": "as §1"}, "[3]": {"biological_target": "PUM1 PUF domain R5-RRW (Homo sapiens, UniProt Q14671 828-1176, C1007R;Q1011W)", "sequence (Q14671 828-1176 C1007R/Q1011W)": "as the sequence (Q14671 828-1176 N899L/Q903L) above, with L72N, L76Q, C180R, Q184W counted along it", "outline": "as §1"}, "[4]": {"biological_target": "PUM1 PUF domain R1-LRR (Homo sapiens, UniProt Q14671 828-1176, S863L;Q867R)", "outline": "as §1"}, "[5]": {"biological_target": "PUM1 PUF domain R3-LWS (Homo sapiens, UniProt Q14671 828-1176, C935L;R936W;Q939S)", "outline": "as §1"}, "[6]": {"biological_target": "PUM1 PUF domain R4-GFW (Homo sapiens, UniProt Q14671 828-1176, N971G;H972F;Q975W)", "outline": "as §1"}, "[7]": {"biological_target": "PUM1 PUF domain R4-SPM (Homo sapiens, UniProt Q14671 828-1176, N971S;H972P;Q975M)", "outline": "as §1"}, "[8]": {"biological_target": "PUM1 PUF domain R5-QLS (Homo sapiens, UniProt Q14671 828-1176, C1007Q;R1008L;Q1011S)", "outline": "as §1"}, "[9]": {"biological_target": "PUM1 PUF domain R4-RMT (Homo sapiens, UniProt Q14671 828-1176, N971R;H972M;Q975T)", "outline": "as §1"}, "[10]": {"biological_target": "T1, PUM1 PUF domain R6-RWC (Homo sapiens, UniProt Q14671 828-1176, N1043R;Y1044W;Q1047C)", "T1 sequence": "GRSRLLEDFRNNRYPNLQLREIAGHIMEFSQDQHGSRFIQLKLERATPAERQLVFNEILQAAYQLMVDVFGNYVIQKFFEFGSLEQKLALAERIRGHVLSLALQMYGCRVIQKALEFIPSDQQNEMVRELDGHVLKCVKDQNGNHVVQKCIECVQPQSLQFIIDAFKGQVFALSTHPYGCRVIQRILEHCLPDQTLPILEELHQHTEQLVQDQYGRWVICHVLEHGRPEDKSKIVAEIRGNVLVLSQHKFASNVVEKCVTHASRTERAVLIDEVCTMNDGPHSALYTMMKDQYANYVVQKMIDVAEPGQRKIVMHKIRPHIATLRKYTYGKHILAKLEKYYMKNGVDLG", "outline": "as §1"}, "[11]": {"biological_target": "PUM1 PUF domain R4-RMA (Homo sapiens, UniProt Q14671 828-1176, N971R;H972M;Q975A)", "sequence (Q14671 828-1176 N971R/H972M/Q975A)": "as the sequence (Q14671 828-1176 N899L/Q903L) above, with L72N, L76Q, N144R, H145M, Q148A counted along it", "outline": "as §1"}, "[12]": {"biological_target": "PUM1 PUF domain R4-CNS (Homo sapiens, UniProt Q14671 828-1176, N971C;H972N;Q975S)", "sequence (Q14671 828-1176 N971C/H972N/Q975S)": "as the sequence (Q14671 828-1176 N899L/Q903L) above, with L72N, L76Q, N144C, H145N, Q148S counted along it", "outline": "as §1"}, "[13]": {"biological_target": "PUM1 PUF domain R8-KRW (Homo sapiens, UniProt Q14671 828-1176, N1122K;Y1123R;Q1126W)", "sequence (Q14671 828-1176 N1122K/Y1123R/Q1126W)": "as the sequence (Q14671 828-1176 N899L/Q903L) above, with L72N, L76Q, N295K, Y296R, Q299W counted along it", "outline": "as §1"}, "[14]": {"biological_target": "PUM1 PUF domain R5-NKR (Homo sapiens, UniProt Q14671 828-1176, C1007N;R1008K;Q1011R)", "sequence (Q14671 828-1176 C1007N/R1008K/Q1011R)": "as the sequence (Q14671 828-1176 N899L/Q903L) above, with L72N, L76Q, C180N, R181K, Q184R counted along it", "outline": "as §1"}, "[15]": {"biological_target": "PUM1 PUF domain R4-FGR (Homo sapiens, UniProt Q14671 828-1176, N971F;H972G;Q975R)", "outline": "as §1"}, "[16]": {"biological_target": "PUM1 PUF domain R7-RVC (Homo sapiens, UniProt Q14671 828-1176, S1079R;N1080V;E1083C)", "sequence (Q14671 828-1176 S1079R/N1080V/E1083C)": "as the sequence (Q14671 828-1176 N899L/Q903L) above, with L72N, L76Q, S252R, N253V, E256C counted along it", "outline": "as §1"}, "[17]": {"biological_target": "PUM1 PUF domain R7-GRL (Homo sapiens, UniProt Q14671 828-1176, S1079G;N1080R;E1083L)", "sequence (Q14671 828-1176 S1079G/N1080R/E1083L)": "as the sequence (Q14671 828-1176 N899L/Q903L) above, with L72N, L76Q, S252G, N253R, E256L counted along it", "outline": "as §1"}, "[18]": {"biological_target": "PUM1 PUF domain R3-RPH (Homo sapiens, UniProt Q14671 828-1176, C935R;R936P;Q939H)", "sequence (Q14671 828-1176 C935R/R936P/Q939H)": "as the sequence (Q14671 828-1176 N899L/Q903L) above, with L72N, L76Q, C108R, R109P, Q112H counted along it", "outline": "as §1"}, "[19]": {"biological_target": "PUM1 PUF domain R3-RVT (Homo sapiens, UniProt Q14671 828-1176, C935R;R936V;Q939T)", "sequence (Q14671 828-1176 C935R/R936V/Q939T)": "as the sequence (Q14671 828-1176 N899L/Q903L) above, with L72N, L76Q, C108R, R109V, Q112T counted along it", "outline": "as §1"}, "[20]": {"biological_target": "PUM1 PUF domain R1-SVR (Homo sapiens, UniProt Q14671 828-1176, R864V;Q867R)", "outline": "as §1"}},
  "data": [
    {"sequence": "GGCUAGAACUAGUGGAUCCCCCGGCGCCCGGCGGCUCGAGCCCGGGUAAGUGUAAAAAGUCUGCAUGCCGCCGGGCGCCAUGCCUGCAGGUCGACUCUAGAAAACAUG", "values": [
      {"measurement": "binding signal", "setting": "[1]", "result": "3.33 log2 enrichment (interaction score)"}
    ]},
    {"sequence": "GGCUAGAACUAGUGGAUCCCCCGGCGCCCGGCGGCUCGAGCCCGGGUAAGUGUCAAUAGUCUGCAUGCCGCCGGGCGCCAUGCCUGCAGGUCGACUCUAGAAAACAUG", "values": [
      {"measurement": "binding signal", "setting": "[2]", "result": "2.79 log2 enrichment (interaction score)"},
      {"measurement": "binding signal", "setting": "[3]", "result": "3.43 log2 enrichment (interaction score)"}
    ]},
    {"sequence": "GGCUAGAACUAGUGGAUCCCCCGGCGCCCGGCGGCUCGAGCCCGGGUAAGUGUAAAUUGUCUGCAUGCCGCCGGGCGCCAUGCCUGCAGGUCGACUCUAGAAAACAUG", "values": [
      {"measurement": "binding signal", "setting": "[4]", "result": "2.97 log2 enrichment (interaction score)"}
    ]},
    {"sequence": "GGCUAGAACUAGUGGAUCCCCCGGCGCCCGGCGGCUCGAGCCCGGGUAAGUGUAAAUAGUCUGCAUGCCGCCGGGCGCCAUGCCUGCAGGUCGACUCUAGAAAACAUG", "values": [
      {"measurement": "binding signal", "setting": "[5]", "result": "4.31 log2 enrichment (interaction score)"},
      {"measurement": "binding signal", "setting": "[6]", "result": "4.78 log2 enrichment (interaction score)"},
      {"measurement": "binding signal", "setting": "[7]", "result": "3.49 log2 enrichment (interaction score)"},
      {"measurement": "binding signal", "setting": "[8]", "result": "0.83 log2 enrichment (interaction score)"},
      {"measurement": "binding signal", "setting": "[9]", "result": "3.47 log2 enrichment (interaction score)"},
      {"measurement": "binding signal", "setting": "[10]", "result": "4.89 log2 enrichment (interaction score)"},
      {"measurement": "binding signal", "setting": "[11]", "result": "4.05 log2 enrichment (interaction score)"},
      {"measurement": "binding signal", "setting": "[12]", "result": "0.73 log2 enrichment (interaction score)"},
      {"measurement": "binding signal", "setting": "[13]", "result": "1.73 log2 enrichment (interaction score)"},
      {"measurement": "binding signal", "setting": "[3]", "result": "0.79 log2 enrichment (interaction score)"}
    ]},
    {"sequence": "GGCUAGAACUAGUGGAUCCCCCGGCGCCCGGCGGCUCGAGCCCGGGUAAGUGUUAAUAGUCUGCAUGCCGCCGGGCGCCAUGCCUGCAGGUCGACUCUAGAAAACAUG", "values": [
      {"measurement": "binding signal", "setting": "[14]", "result": "5.24 log2 enrichment (interaction score)"},
      {"measurement": "binding signal", "setting": "[3]", "result": "3.67 log2 enrichment (interaction score)"}
    ]},
    {"sequence": "GGCUAGAACUAGUGGAUCCCCCGGCGCCCGGCGGCUCGAGCCCGGGUAAGCGUAAAUAGUCUGCAUGCCGCCGGGCGCCAUGCCUGCAGGUCGACUCUAGAAAACAUG", "values": [
      {"measurement": "binding signal", "setting": "[13]", "result": "3.21 log2 enrichment (interaction score)"}
    ]},
    {"sequence": "GGCUAGAACUAGUGGAUCCCCCGGCGCCCGGCGGCUCGAGCCCGGGUAAGUGUACAUAGUCUGCAUGCCGCCGGGCGCCAUGCCUGCAGGUCGACUCUAGAAAACAUG", "values": [
      {"measurement": "binding signal", "setting": "[15]", "result": "2.88 log2 enrichment (interaction score)"},
      {"measurement": "binding signal", "setting": "[7]", "result": "0.15 log2 enrichment (interaction score)"},
      {"measurement": "binding signal", "setting": "[12]", "result": "2.9 log2 enrichment (interaction score)"}
    ]},
    {"sequence": "GGCUAGAACUAGUGGAUCCCCCGGCGCCCGGCGGCUCGAGCCCGGGUAAGUUUAAAUAGUCUGCAUGCCGCCGGGCGCCAUGCCUGCAGGUCGACUCUAGAAAACAUG", "values": [
      {"measurement": "binding signal", "setting": "[16]", "result": "2.88 log2 enrichment (interaction score)"},
      {"measurement": "binding signal", "setting": "[17]", "result": "2.75 log2 enrichment (interaction score)"}
    ]},
    {"sequence": "GGCUAGAACUAGUGGAUCCCCCGGCGCCCGGCGGCUCGAGCCCGGGUAAGUGUAAUUAGUCUGCAUGCCGCCGGGCGCCAUGCCUGCAGGUCGACUCUAGAAAACAUG", "values": [
      {"measurement": "binding signal", "setting": "[5]", "result": "4.58 log2 enrichment (interaction score)"},
      {"measurement": "binding signal", "setting": "[18]", "result": "3.26 log2 enrichment (interaction score)"},
      {"measurement": "binding signal", "setting": "[19]", "result": "2.47 log2 enrichment (interaction score)"}
    ]},
    {"sequence": "GGCUAGAACUAGUGGAUCCCCCGGCGCCCGGCGGCUCGAGCCCGGGUAAGUGUAAAUCGUCUGCAUGCCGCCGGGCGCCAUGCCUGCAGGUCGACUCUAGAAAACAUG", "values": [
      {"measurement": "binding signal", "setting": "[4]", "result": "2.97 log2 enrichment (interaction score)"},
      {"measurement": "binding signal", "setting": "[20]", "result": "3.35 log2 enrichment (interaction score)"}
    ]},
    {"sequence": "GGCUAGAACUAGUGGAUCCCCCGGCGCCCGGCGGCUCGAGCCCGGGUAAGUGUGAAUAGUCUGCAUGCCGCCGGGCGCCAUGCCUGCAGGUCGACUCUAGAAAACAUG", "values": [
      {"measurement": "binding signal", "setting": "[8]", "result": "2.16 log2 enrichment (interaction score)"},
      {"measurement": "binding signal", "setting": "[3]", "result": "0.3 log2 enrichment (interaction score)"}
    ]},
    {"sequence": "GGCUAGAACUAGUGGAUCCCCCGGCGCCCGGCGGCUCGAGCCCGGGUAAGUGUAUAUAGUCUGCAUGCCGCCGGGCGCCAUGCCUGCAGGUCGACUCUAGAAAACAUG", "values": [
      {"measurement": "binding signal", "setting": "[6]", "result": "4.86 log2 enrichment (interaction score)"},
      {"measurement": "binding signal", "setting": "[15]", "result": "2.32 log2 enrichment (interaction score)"},
      {"measurement": "binding signal", "setting": "[7]", "result": "3.22 log2 enrichment (interaction score)"},
      {"measurement": "binding signal", "setting": "[12]", "result": "3.64 log2 enrichment (interaction score)"}
    ]},
    {"sequence": "GGCUAGAACUAGUGGAUCCCCCGGCGCCCGGCGGCUCGAGCCCGGGUAAGUGUAAGUAGUCUGCAUGCCGCCGGGCGCCAUGCCUGCAGGUCGACUCUAGAAAACAUG", "values": [
      {"measurement": "binding signal", "setting": "[5]", "result": "6.62 log2 enrichment (interaction score)"}
    ]}
  ]
}
